For 40 sequences, PBM binding z-score results are on record in the supplement of paper PMC6555819.

In this assay the test system is VDR:RXRa (NR concentration 270 nM, RXRa partner concentration 90 nM). Description: PBM binding z-score (relative to random genomic background probes); higher = stronger binding; sequences stand for … in GC…GCGATTGACAGCGTAGAATGAAGG
On the procedure: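 Protein-binding microarray (Agilent 4x180K custom design, double-stranded 60-nt probes: 5' GC cap, 34-nt variable region, 24-nt constant primer region; full probe sequence given). Purified or IVT nuclear receptor:RXRα heterodimers (3:1 NR:RXRα, mostly 270:90 nM) or homodimers were incubated for 1 h in PBS with 2% milk and no ligand, then detected with Alexa488 antibodies. Fluorescence from o1-orientation probes (~5 replicates averaged) was converted to z-scores against 500 random hg19 background probes. Variable regions are seed direct-repeat (DR0–DR5) sites, all their single-nucleotide variants and half-site ablations.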
For the sequence TCTCGGAGGACACGCAAGGTCAGAGCTCGACATC, the PBM binding z-score was 2.45.

On to CGAACTAGATCAAGGACAGTGAATCTCCGCACGC, for which the PBM binding z-score is -0.37.

The sequence CTCGAAAGGTCGGATGAGGTGAGTATACGGATAA yielded a PBM binding z-score of 2.74.

Consider TCGAGTAGGTTACAAATGGGGCATTCAGCTTTCT, for which the PBM binding z-score came out at 0.216. In the case of AATACAGGGTCATCGTAGGCCAGAGTGCGCACAG it was 5.15.

CCTTACGGGTCACGAGGCTATAGCACGACGAGCG: the PBM binding z-score is 3.93.

The sequence CCTACTGGGCGATCAGGTCATTGATATCAACGTT displayed a PBM binding z-score of 1.67.

On to TAGCCTAGGTCAGATCGGGCCACTATACGCTATA, for which the PBM binding z-score came to 1.39. In the case of TCGAGTAGGTTACGGGCATTCAGAATGGCGTCGA it was -0.46; in that of TGAACGAGGTTAAAGATCAGGGAACGTGGCGTCG, 1.8; in that of TATACAGGGTCAAAGGCCACAGTACGAATGTCGA, 5.15. For GCGACTGGGGCATCAGCAGGTTACCATCACTTAA, the PBM binding z-score is -0.265.

Take TCTTGTAGATCAACAGGAGGTTAAGCAAGATCGA: the PBM binding z-score is 0.529. As to CGAACTAGCTCATCCAGGACAGTGAATACATTGA, the PBM binding z-score was -0.134. In the case of AGTCAAAGTTCACTAGGTAACGTATGATTCAGCT it was 3.93; in that of CCTATTAGTTGACCATAAGGGCTACCGAAGCTCG, 0.25; in that of TCATATAGGTAAAGGTTAAAGTCGAACGATATGA, 1.98.

The sequence CGTCCAAGGTCAATGGTAGGTCAGTGAAAGCATT registered a PBM binding z-score of 4.89. For ACTAGCAGGCCAAGGGTCACCCAAGATTAGTCCG, the PBM binding z-score was 3.3.

As to ACTTACGGGTCAACGAGGTAATAGCACGCGTATA, the PBM binding z-score came out at 6.51. For ATCTCTAGGTAAGACTCAGTTCAGCGAAGAACGC, the PBM binding z-score was determined as 0.97. Sequence AGAATGAGGTTAAGATCAGGTAAACAGAATACAT came in with a PBM binding z-score of 1.49.

In turn, TCTTGTAGATCCGCAGGTTAAGAAAGCTGGCCAA returned a PBM binding z-score of 0.237. In the case of TCATAAAGGTAAATGCTAGGTGAAAGTCCGATCT it was 0.918; in that of TGTATTAGTTGAAGGGCAACCGACGAGTCCGTTT, 0.926. In the case of GCAGCCAGGTGAAACGCAGGTAACTCAGGGTGGC it was -0.929. In the case of CCGACTGGGGCATAAGGTAACCATAAGCCAGCCC it was -0.407; in that of TCTAGTAGTTGATTAGGGCAACCGAAACAGCGGA, 0.217. ACTATTAGTTGAGACGAGGGCAGCCGATAGGTTG gave a PBM binding z-score of 0.339. In the case of TTACCTAGGTGAAAGGTCGTTGATGCACGCCTTG it was 2.75; in that of AGAACGAGGGCACGCTGAGTTGTTAGCAGAGTAG, 1.6; in that of CCGACTGGGGCGGAAAGGTTACCATACCATCCGG, 1.02. In the case of TAGCCTAGGTCATTCGGGGGCCAGTATAGAAAGC it was 3.99; in that of TAGCCTAGGTAATTGGGCCAGTATAGTACGCATC, -0.627; in that of CCCGAAAGGTCGTGCTCAGGTGAGTATACCAAAC, 3.47.

GCTGCTAGGTCAGGTTTGTCAGCTAACGGGTACG: the PBM binding z-score was 0.236. Sequence GCTAGCAGGCCACTTGGGTCACTCAATGACGGGC registered a PBM binding z-score of 0.83.

The sequence TCTGCTAGGTCAACGATGGTTAGCTAATCTGCTA had a PBM binding z-score of 1.26. As for AGAATGTGGTTATTAAGATCAGGGAATTGCGGTC, the PBM binding z-score was 0.251. In the case of TCGAGTAGGTTACCAATGGGGCATTGAGCTTTCT it was -0.0858.
